Assay results: PubChem BioAssay AID2551 (National Center for Advancing Translational Sciences (NCATS), 2010)
Among all 310,000 compounds or so, about 17,000 (5.5%) were called active. Entries that show only a call come without a potency. Inconclusive results (about 11%) are left out. Calls follow the shape of the dose curve; as a rule, active = well fitted inhibition curve with a large enough effect; inconclusive = small, poorly fitted or top-dose-only effect, or effect the other way; inactive = no such curve, though single readings can be large or run the other way. For the sample, actives were picked, then their nearest neighbours and some compounds at random.

Biological target: Nuclear receptor ROR-gamma (Mus musculus) (UniProt P51450)
Sequence (P51450 whole entry, looked up): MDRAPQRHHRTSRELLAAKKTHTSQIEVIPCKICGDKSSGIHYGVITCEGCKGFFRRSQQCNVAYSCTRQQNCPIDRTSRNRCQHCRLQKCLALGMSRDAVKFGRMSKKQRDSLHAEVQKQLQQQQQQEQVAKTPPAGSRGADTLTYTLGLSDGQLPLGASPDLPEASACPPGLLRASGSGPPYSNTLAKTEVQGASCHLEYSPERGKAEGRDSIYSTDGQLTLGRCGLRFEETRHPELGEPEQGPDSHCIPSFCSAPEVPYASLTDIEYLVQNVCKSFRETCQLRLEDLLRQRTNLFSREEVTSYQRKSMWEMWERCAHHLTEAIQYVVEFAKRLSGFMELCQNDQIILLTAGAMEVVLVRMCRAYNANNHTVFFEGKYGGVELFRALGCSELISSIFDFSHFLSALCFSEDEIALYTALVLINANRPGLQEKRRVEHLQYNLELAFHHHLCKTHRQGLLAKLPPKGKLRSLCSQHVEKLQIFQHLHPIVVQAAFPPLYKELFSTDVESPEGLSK
Experiment: qHTS for inhibitors of ROR gamma transcriptional activity; also: nearly all actives have a fitted effect of over 60% in size
Conditions: Drosophila S2 Gal4-RORgamma UAS-luciferase reporter, 20 h; series mostly up to 53.6 µM
Method in brief: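 ROR gamma transcriptional activity was tracked as Gal4-UAS luciferase output in stably transfected Drosophila Schneider cells, with compound added 1 hr before 700 uM copper sulfate induction and a 20 hr ambient-temperature incubation.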
Potency is read from the fitted curve at half-maximal effect.

Row | Structure (SMILES) | Potency
1 | Cc1ccc(C(=O)N2CCC(n3nccc3NC(=O)Nc3cccc(F)c3)CC2)cn1 | inactive
2 | O=C(c1ccco1)N1CCN(Cc2cccc(C(F)(F)F)c2)CC1 | inactive
3 | Cc1cc(-c2cccs2)nc(-n2cccc2)n1 | inactive
4 | COc1ccc(NC(=O)CSc2nncc(=O)n2N)cc1OC | inactive
5 | O=C(NCc1ccco1)/C(=C/c1ccco1)NC(=O)c1ccccc1 | inactive
6 | COc1ccc(-c2nc(CS(=O)CC(=O)NCc3ccccc3)c(C)o2)cc1OC (stereo not given) | inactive
7 | COc1ccc(CNC(=O)C2CCN(C(=O)c3ccco3)CC2)cc1 | inactive
8 | CCN(CC)S(=O)(=O)c1ccc(-c2cn3ccc(C)cc3n2)cc1 | inactive
9 | COc1cc2cc(C(=O)N/N=C/c3cccc(OC)c3OC)[nH]c2cc1OC | inactive
10 | O=C(Nc1nc2ccccc2s1)c1ccc2c(c1)OCO2 | 7.94 µM (active)
11 | COc1ccccc1N1CCN(C(=O)c2cc(=O)c3cc(C)cc(C)c3o2)CC1 | inactive
12 | O=C(Nc1ccc(Cl)cn1)c1ccc2c(c1)OCCO2 | 8.91 µM (active)
13 | COc1ccc(N)c(OC)c1 | inactive
14 | Cc1c(C)c(C)c(S(=O)(=O)N2CCC3(CC2)OCCO3)c(C)c1C | inactive
15 | CC1CCCCC1NC(=O)c1cn(C)c2ccc(S(=O)(=O)N3CCOCC3)cc2c1=O (stereo not given) | inactive
16 | Clc1ccccc1-c1cc(NCCN2CCOCC2)ncn1 | inactive
17 | O=C(Nc1ccccc1F)c1ccc2c(c1)OCO2 | inactive
18 | Cc1cc(C)nc(Nc2ncn[nH]2)n1 | inactive
19 | O=c1cc(N2CCCCC2)c(-c2ccccc2)nn1Cc1cccc(F)c1 | inactive
20 | Cc1ccccc1NC(=O)Nc1ccccc1N1CCCCC1 | inactive
21 | COc1ccccc1NC(=O)C1=C(C)Nc2nc3ccccc3n2C1c1cccs1 (stereo not given) | 11.2 µM (active)
22 | O=C(c1cc2cc(Br)cc(Br)c2oc1=O)N1CCOCC1 | inactive
23 | O=C(/C=C/c1ccc([N+](=O)[O-])o1)NNC(=O)c1ccc(F)cc1 | 2.82 µM (active)
24 | O=C1C=C(c2ccc(Cl)cc2)C(=O)N1Nc1ccccc1 | 7.08 µM (active)
25 | CCC(C)c1ccccc1NC(=O)CN(C)CC(=O)Nc1ccccc1SC (stereo not given) | 15.8 µM (active)
26 | Cc1cccc(NC(=S)NCc2ccc3[nH]c4c(c3c2)CCCC4)c1 | 1.58 µM (active)
27 | Cc1ccc(OCC(=O)NC(C)c2ccccc2)cc1C (stereo not given) | inactive
28 | COCCN(C(=S)Nc1ccccc1OC)C1CCN(C(C)C)CC1 | inactive
29 | c1ccc(NCc2cccc3ccccc23)nc1 | inactive
30 | N#Cc1ccc(Oc2cc(C(F)(F)F)nc(-c3ccccn3)n2)cc1 | inactive
